Assay results as given in the supplement of paper PMC6555819.

How the values were obtained:
Experiment in all cases: PBM binding z-score (relative to random genomic background probes); higher = stronger binding; sequences stand for … in GC…GCGATTGACAGCGTAGAATGAAGG
[1] = system: FXR:RXRa (NR concentration 270 nM, RXRa partner concentration 90 nM)
Procedure, shortened: (§1)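 Ligand-free nuclear receptor dimers were applied to custom Agilent 4×180K protein-binding microarrays whose double-stranded probes carried direct-repeat seeds, single-nucleotide variants, half-site ablations and random human genomic background sequences in 34-nt variable regions. Incubation lasted 1 h. Binding z-scores were computed against the random background probes from regression-normalized fluorescence.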

[2] = system: LXRa:RXRa (NR concentration 270 nM, RXRa partner concentration 90 nM)
Procedure, shortened: as §1

[3] = system: LXRa homodimer (NR concentration 270 nM)
Procedure, shortened: as §1

[4] = system: LXRb:RXRa (NR concentration 270 nM, RXRa partner concentration 90 nM)
Procedure, shortened: as §1

[5] = system: LXRb homodimer (NR concentration 270 nM)
Procedure, shortened: as §1

[6] = system: PPARa:RXRa (NR concentration 270 nM, RXRa partner concentration 90 nM)
Procedure, shortened: as §1

[7] = system: PPARg:RXRa (NR concentration 180 nM, RXRa partner concentration 90 nM)
Procedure, shortened: as §1

[8] = system: PPARg:RXRa 270nM:90nM, anti-RXR (NR concentration 270 nM, RXRa partner concentration 90 nM)
Procedure, shortened: as §1

[9] = system: PPARg:RXRa 30nM:10nM, anti-RXR (NR concentration 30 nM, RXRa partner concentration 10 nM)
Procedure, shortened: as §1

[10] = system: PPARg:RXRa 90nM:30nM, anti-RXR (NR concentration 90 nM, RXRa partner concentration 30 nM)
Procedure, shortened: as §1

[11] = system: PPARg:RXRa DBDmut IVT, anti-RXR (DBD mutation: RXRa K156A/R161A, NR concentration 270 nM, RXRa partner concentration 90 nM)
Procedure, shortened: as §1

[12] = system: PPARg:RXRa IVT, anti-PPARg (NR concentration 270 nM, RXRa partner concentration 90 nM)
Procedure, shortened: as §1

[13] = system: PPARg DBDmut:RXRa IVT, anti-PPARg (DBD mutation: PPARg1 K132A/R137A, NR concentration 270 nM, RXRa partner concentration 90 nM)
Procedure, shortened: as §1

[14] = system: PPARg DBDmut IVT, anti-PPARg (DBD mutation: PPARg1 K132A/R137A, NR concentration 270 nM)
Procedure, shortened: as §1

[15] = system: PPARg homodimer (NR concentration 180 nM)
Procedure, shortened: as §1

[16] = system: PXR:RXRa (NR concentration 270 nM, RXRa partner concentration 90 nM)
Procedure, shortened: as §1

[17] = system: PXR homodimer (NR concentration 270 nM)
Procedure, shortened: as §1

[18] = system: RARa:RXR (NR concentration 270 nM, RXRa partner concentration 90 nM)
Procedure, shortened: as §1

[19] = system: RARa homodimer (NR concentration 270 nM)
Procedure, shortened: as §1

[20] = system: RARb:RXRa (NR concentration 270 nM, RXRa partner concentration 90 nM)
Procedure, shortened: as §1

Row | Sequence | PBM binding z-score [1] | PBM binding z-score [2] | PBM binding z-score [3] | PBM binding z-score [4] | PBM binding z-score [5] | PBM binding z-score [6] | PBM binding z-score [7] | PBM binding z-score [8] | PBM binding z-score [9] | PBM binding z-score [10] | PBM binding z-score [11] | PBM binding z-score [12] | PBM binding z-score [13] | PBM binding z-score [14] | PBM binding z-score [15] | PBM binding z-score [16] | PBM binding z-score [17] | PBM binding z-score [18] | PBM binding z-score [19] | PBM binding z-score [20]
1 | TGATATAGGTAAAGGTGAAAGTCGAACGATATGA | 1.07 | 1.26 | 0.291 | 1.47 | 0.036 | 3.47 | 5.08 | 5.2 | 3.64 | 5.25 | 4.83 | 5.52 | 1.32 | 0.962 | 2.3 | 0.991 | 0.297 | 1.93 | 1.63 | 1.8
2 | CCGACTGGGGCATAAGGTTCCCATAAGCCAGCCC | -0.429 | -0.436 | -0.915 | -0.62 | -1.28 | 0.156 | 0.836 | 1.45 | -0.116 | 1.19 | 1.82 | 2 | -1.14 | -1.53 | -0.0208 | -0.582 | -0.205 | -0.563 | 0.262 | 0.252
3 | ATTTACGGGTCAACGAGGTTATAGCACGCGTATA | 7.58 | 5.96 | 2.29 | 4.93 | 1.41 | 6.1 | 6.73 | 6.17 | 3.27 | 5.21 | 3.42 | 4.88 | 2.57 | 2.5 | 2.8 | 5.6 | 4.18 | 5.97 | 1.69 | 4.48
4 | ACTATTAGTTGAGTTAGGGCAACCGATACGACGC | -0.00299 | -0.201 | 0.321 | -0.189 | 0.544 | -0.0901 | 0.832 | 0.293 | 0.372 | 0.303 | -0.0972 | 0.498 | 1.2 | 0.707 | 0.995 | 0.111 | 0.462 | -0.0618 | 1.3 | 0.797
5 | TCTTGGAGATCAAGCAGGTTAAGAAAGCCTGAGT | 0.463 | 0.405 | -0.249 | 0.297 | -0.658 | 1.09 | -0.253 | 1.39 | 2.35 | 1.84 | 1.33 | -0.158 | -0.0417 | -0.978 | -0.522 | 0.538 | 0.0928 | 0.684 | -0.244 | 0.272
6 | CGTCCAAGGTCGTAGGAGGTCAGTGAAGACAGAT | 4.38 | 4.75 | 1.14 | 3.33 | -0.833 | 4.12 | 1.79 | 2.5 | 0.257 | 1.32 | 0.632 | 1.67 | -0.489 | -0.725 | 2.21 | 5.77 | 1.8 | 4.37 | 0.332 | 3.82
7 | CATATTAGTTGACCATAAGGGCAACCGAAGCTCG | 1.05 | 0.784 | 0.591 | 0.601 | 0.928 | 0.55 | 0.779 | 0.866 | 0.713 | 0.78 | 0.59 | 1.02 | 1.7 | 1.43 | 1.42 | 0.825 | 0.678 | 1.19 | 1.93 | 1.8
